Records with an inconclusive call do not appear. Activity calls are given as the source filed them. Calls come from the whole dose curve; as a rule, active = well fitted curve in the direction sought with a large enough effect; inconclusive = small, poorly fitted or top-dose-only effect, or another doubt; inactive = no such curve, though single readings can be large; an effect the other way counts as inactive or inconclusive.
Tests used:
[1] = qHTS of pediatric cancer cell lines to identify multiple opportunities for drug repurposing: Primary screen for Rh41 cells (AID 1347108); note: potency is the fitted concentration of half-maximal effect; nearly all actives have a fitted effect of over 70% in size
Summary of the method: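 Readout: CellTiter-Glo luminescence, 48 h treatment. Controls DMSO (neutral) and bortezomib 2.3 µM final (positive). Potency and efficacy taken from primary-screen concentration-response curves.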

[2] = qHTS of pediatric cancer cell lines to identify multiple opportunities for drug repurposing: Confirmatory screen for NB1643 cells (AID 1347109); note: potency is the fitted concentration of half-maximal effect; nearly all actives have a fitted effect of over 45% in size
Summary of the method: (§1)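 Cells (500-1,000/well) rested 5 h, then received compounds for 48 h; metabolically active cells were measured by CellTiter-Glo luminescence. Final concentrations spanned up to 46 µM (MIPE, 11-point) or 0.59 nM-46 µM (NPC, 8-point) in primary screens, 11-point in follow-ups.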

[3] = qHTS of pediatric cancer cell lines to identify multiple opportunities for drug repurposing: Confirmatory screen for A673 cells (AID 1347110);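 note: potency is the fitted concentration of half-maximal effect; cells exposed to compound for 48 h before the viability read; nearly all actives have a fitted effect of over 65% in size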
Summary of the method: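 Viability was read as ATP luminescence (CellTiter-Glo) after 48 h of compound exposure at 37 C in A673 cells seeded at 500-1,000/well. Titrations reached 46 uM final, with 11 points in the confirmatory screen. Concentration-response curves were fitted directly.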

[4] = qHTS of pediatric cancer cell lines to identify multiple opportunities for drug repurposing: Confirmatory screen for SK-N-MC cells (AID 1347111);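 note: potency is the fitted concentration of half-maximal effect; cells exposed to compound for 48 h before the readout; nearly all actives have a fitted effect of over 70% in size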
Summary of the method: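 Seed 500-1,000 cells/well; rest 5 h at 37 degrees C. Pin-transfer compounds, 11-point titration. Incubate 48 h. Add CellTiter-Glo, 15 min RT, read luminescence.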

[5] = qHTS of pediatric cancer cell lines to identify multiple opportunities for drug repurposing: Confirmatory screen for LAN-5 cells (AID 1347113); note: potency is the fitted concentration of half-maximal effect; nearly all actives have a fitted effect of over 65% in size
Summary of the method: as §1

[6] = qHTS of pediatric cancer cell lines to identify multiple opportunities for drug repurposing: Primary screen for control Hh wild type fibroblast cells (AID 1347106);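 note: series mostly up to about 46 µM; a drop in luminescence marks cytotoxicity and a rise apparent proliferation; nearly all actives have a fitted effect of over 55% in size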
Summary of the method: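 Viability after 48 h compound treatment at 37C, 500-1,000 cells/well, read as ATP luminescence with CellTiter-Glo. Primary screens used 11-point (MIPE, 0.78 nM-46 µM) or 8-point (NPC, 0.59 nM-46 µM) final concentrations; follow-up screens used 11-point dilutions.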

[7] = qHTS of pediatric cancer cell lines to identify multiple opportunities for drug repurposing: Primary screen for Rh30 cells (AID 1347107); note: series mostly up to about 46 µM; nearly all actives have a fitted effect of over 75% in size
Summary of the method: as §1

[8] = qHTS of pediatric cancer cell lines to identify multiple opportunities for drug repurposing: Confirmatory screen for DAOY cells (AID 1347114); note: potency is the fitted concentration of half-maximal effect; nearly all actives have a fitted effect of over 65% in size
Summary of the method: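 Viability measured as metabolically active cells via CellTiter-Glo luminescence following 48 hours of compound exposure, 11-point dilutions in confirmatory testing. 500-1,000 cells/well plated 5 hours before dosing; controls were DMSO and 2.3 µM bortezomib.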

[9] = qHTS of pediatric cancer cell lines to identify multiple opportunities for drug repurposing: Confirmatory screen for BT-12 cells (AID 1347112); note: potency is the fitted concentration of half-maximal effect; nearly all actives have a fitted effect of over 55% in size
Summary of the method: as §1

## Nc1nc(Nc2ccc(S(N)(=O)=O)cc2)nn1C(=O)c1c(F)cccc1F
[1]
  Potency: 14800 nM (active)

## Cc1cn2c(-c3cn[nH]c3)cnc2c(Nc2ccc(C(=O)N3CCNCC3)cc2F)n1
[1]
  Potency: 18700 nM (active)
[2]
  Potency: 9270 nM (active)
[3]
  Potency: 8270 nM (active)
[4]
  Potency: 26100 nM (active)
[5]
  Potency: 13100 nM (active)

## Fc1cc(-c2cccc3ncc(-c4cnn(C5CCNCC5)c4)nc23)cc(F)c1CN1CCOCC1
[1]
  Potency: 23500 nM (active)

## NCC(=O)Nc1ccc(-n2nc(C(F)(F)F)cc2-c2ccc3c(ccc4ccccc43)c2)cc1
[6]
  Potency: inactive
[3]
  Potency: 11700 nM (active)
[4]
  Potency: 329 nM (active)
[5]
  Potency: 2930 nM (active)

## Cc1cc(C(=O)N2CCN(c3cccc(Cl)c3)CC2)n(-c2ccccc2)n1
[7]
  Potency: inactive
[1]
  Potency: 2350 nM (active)
[3]
  Potency: 2330 nM (active)
[4]
  Potency: 2610 nM (active)
[8]
  Potency: 928 nM (active)

## CC[C@@]1(O)C(=O)OCc2c1cc1n(c2=O)Cc2cc3cc(O)ccc3nc2-1
[1]
  Potency: 469 nM (active)
[2]
  Potency: 73.7 nM (active)
[3]
  Potency: 46.5 nM (active)
[4]
  Potency: 13.1 nM (active)
[9]
  Potency: 827 nM (active)
[5]
  Potency: 41.4 nM (active)
[8]
  Potency: 657 nM (active)

## OCCCNc1cc(-c2ccnc(Nc3cccc(Cl)c3)n2)ccn1
[7]
  Potency: inactive
[1]
  Potency: 235 nM (active)
[2]
  Potency: 104 nM (active)
[3]
  Potency: 92.8 nM (active)
[4]
  Potency: 261 nM (active)
[9]
  Potency: 329 nM (active)
[5]
  Potency: 261 nM (active)

## CC(C)c1cc(C(=O)N2Cc3ccc(CN4CCN(C)CC4)cc3C2)c(O)cc1O
[7]
  Potency: inactive
[2]
  Potency: 369 nM (active)
[3]
  Potency: 293 nM (active)
[4]
  Potency: 585 nM (active)
[9]
  Potency: 16500 nM (active)
[5]
  Potency: 465 nM (active)

Source: PubChem BioAssay (NCATS)
